Test results as given in the supplement of paper PMC6555819.

Experiments:
Assay in all cases: PBM binding z-score (relative to random genomic background probes); higher = stronger binding; sequences stand for … in GC…GCGATTGACAGCGTAGAATGAAGG
[1] = tested on: RARb homodimer (NR concentration 270 nM)
Outline: (§1)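 Scanned fluorescence from custom Agilent 4×180K protein-binding microarrays was regression-normalized. Binding z-scores use random background probes as reference. Ligand-free nuclear receptor dimers were incubated on the arrays for 1 h and detected with antibodies against each partner (one per run).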

[2] = tested on: RARg:RXRa (NR concentration 270 nM, RXRa partner concentration 90 nM)
Outline: as §1

[3] = tested on: RARg homodimer (NR concentration 270 nM)
Outline: as §1

[4] = tested on: RXRa DBDmut IVT, anti-RXR (DBD mutation: RXRa K156A/R161A, NR concentration 90 nM)
Outline: as §1

[5] = tested on: RXRa homodimer (NR concentration 180 nM)
Outline: as §1

[6] = tested on: THRa:RXRa (NR concentration 90 nM, RXRa partner concentration 90 nM)
Outline: as §1

[7] = tested on: THRa homodimer (NR concentration 90 nM)
Outline: as §1

[8] = tested on: VDR:RXRa (NR concentration 270 nM, RXRa partner concentration 90 nM)
Outline: as §1

[9] = tested on: VDR homodimer (NR concentration 270 nM)
Outline: as §1

Sequence	PBM binding z-score [1]	PBM binding z-score [2]	PBM binding z-score [3]	PBM binding z-score [4]	PBM binding z-score [5]	PBM binding z-score [6]	PBM binding z-score [7]	PBM binding z-score [8]	PBM binding z-score [9]
CCTATTCGTTGACCATAAGGGCAACCGAAGCTCG	2.14	1.16	1.04	0.173	0.704	1.85	1.57	0.983	0.974
ACAGACAGCTGAGTGAAGGTAACTCAGCTGGACG	-0.758	-0.23	-0.426	-0.997	0.00757	-0.178	-0.586	-0.322	-0.66
TCTTGTAGAACAATAGAGGTTAAGAAAGTGCGCT	1.19	0.879	0.347	0.757	1.42	1.53	-0.547	1.65	0.225
TCTATTAGTTGAAGGGCAACCCACGAGTCCGTTT	1.55	0.894	0.882	1.69	0.809	0.474	0.28	1.1	1.81
ATATGTAGGTTAGCTGGGGTGATTCAGACTAGGC	1.08	0.84	0.761	0.484	0.872	4.14	1.26	1.01	0.601
CCTGCTAGGTCAATGGTCAGTTAAAGCAGCTCGC	3.24	3.72	4.65	1.99	2.11	2.38	0.961	0.89	0.506
GCGACTCGGGCATCAGCAGGTTACCATAACTTAA	0.226	0.257	0.0755	-0.281	0.133	0.266	-0.36	-0.42	-0.501
GCTGCTAGGTCAGGTTCGTCAGCTAACGGGTACG	2.25	2.25	3.35	1.63	1.24	1.94	0.323	1.44	2.58
CCTAGTTGGTCAAGGTCACAGACGCTATAGGTAC	4.33	4.74	5.11	2.16	4.88	4.13	4.27	4.29	3.55
AGAACGAGGGCACGCTGAGTTGATAGCGGAGTAG	1.17	1.85	2.56	1.97	1.26	1.86	0.248	2.13	2.34
GCCGACAGGTGAAACGCAGGTAACTCAGGGTGGC	-0.0352	0.819	0.229	-0.346	0.514	1.35	-0.657	-0.543	-0.993
CCTTACGGGTCACGAGATTATAGCACGACGAGCG	2.95	5.47	5.3	1.95	5.8	2.82	0.216	3.55	0.718
CAAACTAGGTCAAAGGTAAAAGTCGAGCCAACCA	2.87	5.02	4.78	2.02	5.74	3.26	0.692	2.98	0.479
CGAACTAGGTCAGAACAGGATAGTGAAGGATGAT	1.64	2.44	3.17	0.707	1.34	2.39	0.235	0.322	0.187
CAAACTATGTCAAAGGTCAAAGTCGAGCCAACCA	5.04	7.01	6.39	1.75	8.43	3.81	1.14	5.41	2.88
CAAACTAGGTCAAGAGGTCCAAGTCCGCTTCCCG	3.2	4.03	4.37	1.42	2.65	2.55	0.871	4.71	1.74
ATCTCTAGGTAAAAGTTAAGTGAATCCCGAGGAT	-0.425	0.121	0.586	-0.231	0.0332	0.344	-0.106	-0.0664	0.265
AGTCAAAGTTCAGTACGAGGTAACGTAAAGCACG	3.01	4.32	4.54	3.09	2.66	3.64	1.21	2.89	2.62
CTACCAAGGTGTACAAGGTCGTTGATTACTATTC	1.21	0.657	0.16	1.14	0.934	1.99	1.32	2.39	2.13
ACAGACAGGTAATGAAGGTAACTCAGGCTATCAT	0.185	0.351	0.385	-0.156	0.59	1.14	0.263	0.244	-0.0776
ATATGTAGGTTAGCTGGGGTCACTCAGACTAGGC	4.11	4.29	3.51	1.52	5.23	5.18	3.2	5.64	2.95
ATATGTAGATTAGCTGGGGTCATTCAGACTAGGC	3.49	3.43	2.17	1.87	4.94	4.26	3.01	4.91	4.47
ACTATTAGTTGACTTAGGGGAACCGATACGACGC	0.325	0.568	0.663	1.15	0.583	1.11	0.616	0.378	0.357
ATCTCTAGCTAAAGATAGTTCAGTGAATGCAAAT	0.481	0.461	0.353	-0.2	0.159	0.114	-0.112	0.182	0.516
CGAACGAGGGCATGAGTTCATAGCAAATGCCGAT	2.53	3.42	2.88	3.85	3.03	2.73	0.469	5.62	6.18
TGAATGAGGTTAAAGATGAGGGAACGTGGCGTCG	0.748	2.16	1.21	1.33	2.86	2.4	0.742	1.48	0.849

Sequence	PBM binding z-score [1]	PBM binding z-score [2]	PBM binding z-score [3]	PBM binding z-score [4]	PBM binding z-score [5]	PBM binding z-score [6]	PBM binding z-score [7]	PBM binding z-score [8]	PBM binding z-score [9]
CCTCAGAGGACAACAGGAGGTCAGAGCTGCCAGA	3.94	4.09	4.83	1.36	2.06	2.79	0.791	2.34	1.29
CCTTACGGGTCACTCCAGGTTATTGCATCGGAGT	3	4.17	3.98	1.4	3.97	4.94	0.878	4.46	1.95
TCTCGGAGGACACGAAAGGTCAAAGCTCGACATC	5.19	5.82	6.04	1.63	5.82	4.18	1.76	4.67	2.51
CCAGACAGGTGATAAGGTAACTCAGCCTCGATTA	0.435	0.392	0.586	0.284	0.276	1.77	1.72	-0.000379	0.103
TCTATGAGTTGATTAGGGCAACCGAAACAGCGGA	0.553	0.54	0.536	1.45	0.681	0.857	-0.131	0.54	0.333
CTCGAAAGGTCGTGCTCAGGTGAGCATACCAAAC	2.63	5.53	4.45	2.21	5.55	4.12	1.23	3.27	0.533
TCTATTGGTTGATTAGGGCAACCGAAACAGCGGA	0.698	0.341	0.499	0.712	0.317	0.871	0.352	0.547	0.054
TATACAGGGTCAAAGGCCAGACTACGAATGTCGA	3.59	5.73	5.23	3.01	6.99	3.6	0.88	4.68	2.33
CGTCCAAGGTCAGCAGTTCAGTGAAAGCGACGTG	4.62	5.66	6.02	2.93	4.16	3.78	2.45	3.56	2.41
CCTACTGGGCCCAGGTCATTGATCAGTCAAAGCA	2.14	2.06	1.28	-0.46	1.47	2.93	2.15	1.7	1.25
CGTCCAAAGTCAGAGAGGTCAGTGAATGCCGAGT	4.21	2.98	3.26	1.16	2.65	2.72	0.954	4.38	2.12
CGAACTAGGTCATTGACAGGACAGTGACTAGTAA	2.75	4.69	4.28	2.44	2.69	2.84	0.58	2.42	1.07
AGAATGAGGTTACCAAAGATAAGGGAAACGCTTG	0.456	1.85	1.54	1.02	2.18	2.55	0.618	1.07	0.393
ATCTCTAGTTAACCAAGTTCAGTGAATGCCGAAC	1.4	0.578	0.612	0.814	0.549	1.19	0.332	2.46	3.16
CGTCCAAGTTCAACTAAGGTAACGTAAAGCACGC	2.73	3.63	3.97	4.54	2.79	5.06	2.45	4.16	4.43
TAGCCTAGGTCAATCAGGGGCCAGTATAGAAAGC	3.1	5.75	4.13	0.358	2.51	3.22	0.496	2.32	0.332
ATCGAAAGGTCGACGAGGTGAATATACACCGTTT	2.97	4.55	3.93	1.7	4.64	4.06	1.54	6.16	1.84
GGAACGAGGGCATTCGAGTTGATTGCATGGCGAT	0.671	1.07	1.15	3.28	0.842	3.52	-0.335	3.81	3.28
TCTGCTAGGTCAACGATCGTCAGCTAATCTGCTA	2.88	4.06	4.96	0.835	2.44	2.6	0.335	1.03	-0.498
ATATGTATGTTAGCTGGGGTCATTCAGACTAGGC	3.35	3.62	2.31	2.11	5.39	4.27	2.96	5.07	4.67
ACAGATAGGTGATGAAGGTAACTCAGGCTATCAT	0.0763	0.532	0.586	-0.397	0.485	0.83	-0.19	0.219	-0.247
TCAGACGGGTGAAGGTAACTCAGGTACGCAGTCG	0.122	0.19	0.0578	0.65	0.866	1.28	-0.229	0.218	-0.187
CCTACTGGGCCAAAGGTCATCGATTCCAATGCTC	4.9	6.09	5.38	0.987	7.08	3.65	0.966	4.53	2.04
TTACCAAGCTGAGCTGAGGTCGTTGATCCAACTC	0.0127	-0.204	-0.865	0.00802	0.266	2.08	1.17	0.877	0.915
CGTCCAAGGTCGAGGTCAGTGAAAGAGACTCGAA	4.16	4.8	5.32	2.57	4.65	3.93	2.42	3.73	2.96
ATAGACAGGTGATGAAGGTAACTCAGGCTATCAT	0.392	0.0804	0.356	-0.779	0.265	0.901	0.156	0.166	-0.14
